Screening data deposited in PubChem by National Center for Advancing Translational Sciences (NCATS).
Sampled rows, rich in hits. Any-hit rate of the full collection: about 0.91%.
TRb-SRC2 inh – TRbeta-SRC2 interaction inhibition | P10828 | AID 1469 | Potency, µM (titrated, usually from 106 µM), for inactives: top-dose activity change, negative = inhibition, usual class: inhibitors | TRbeta-SRC2 peptide binding, fluorescence polarization; receptor liganded with 1 µM T3 | 280,000 compounds, 0.065% hits;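 note: plate controls were bound peptide for no effect and peptide without receptor for full effect; nearly all actives have a fitted effect of over 50% in size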
Target sequence (P10828 whole entry, looked up): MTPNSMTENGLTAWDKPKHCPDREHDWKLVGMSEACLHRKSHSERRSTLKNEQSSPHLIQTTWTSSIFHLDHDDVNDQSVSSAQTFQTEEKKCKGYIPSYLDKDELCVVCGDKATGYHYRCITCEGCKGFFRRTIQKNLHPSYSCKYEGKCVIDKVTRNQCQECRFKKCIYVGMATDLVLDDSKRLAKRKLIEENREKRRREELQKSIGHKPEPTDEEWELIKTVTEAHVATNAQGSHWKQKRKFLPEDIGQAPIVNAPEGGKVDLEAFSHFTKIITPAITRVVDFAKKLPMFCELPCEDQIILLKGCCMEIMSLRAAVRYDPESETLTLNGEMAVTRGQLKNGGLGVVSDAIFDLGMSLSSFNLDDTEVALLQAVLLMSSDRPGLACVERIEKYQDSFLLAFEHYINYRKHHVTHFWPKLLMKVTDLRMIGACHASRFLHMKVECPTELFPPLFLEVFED
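Human TRb LBD (0.6 uM) plus Texas Red-labeled SRC2 peptide (20 nM), 1uM T3, 5% DMSO, 5 hr at ambient temperature. Decreased polarization (555/632 nm) flags inhibition; data normalized to free and bound peptide controls.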
APEX1 inh – blocks human APE1 abasic DNA cleavage; recombinant APE1, TAMRA/BHQ-2 abasic DNA cleavage fluorescence; Potency, µM (highest dose often 65.8 µM), for the others: at the highest dose activity change, negative = inhibition, hits mostly inhibitors; AID 2517; 350,000 compounds, 0.35% hits; P27695;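 note: plate controls were vehicle for no effect and reference inhibitor for full effect; nearly all actives have a fitted effect of over 55% in size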
Target sequence (P27695 whole entry, looked up): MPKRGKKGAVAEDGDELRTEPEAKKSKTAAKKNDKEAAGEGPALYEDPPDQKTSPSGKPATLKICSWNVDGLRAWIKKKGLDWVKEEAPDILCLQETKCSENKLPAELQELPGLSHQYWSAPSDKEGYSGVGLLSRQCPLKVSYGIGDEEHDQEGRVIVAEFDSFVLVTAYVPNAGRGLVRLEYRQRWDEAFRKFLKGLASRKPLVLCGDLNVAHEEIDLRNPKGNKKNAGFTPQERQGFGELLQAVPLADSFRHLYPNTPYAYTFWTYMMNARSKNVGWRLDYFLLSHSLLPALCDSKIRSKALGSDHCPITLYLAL
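Kinetic fluorescence read (525 ex/598 em nm, three reads 60 s apart) of AP-site incision; signal = third minus first read. Enzyme 0.75 nM, dual-labelled THF duplex 50 nM, compound preincubation 15 min RT.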
RECQ1 helicase – blocks DNA unwinding by human RECQ1; 240,000 compounds, 0.54% hits; Potency, µM (top dose mostly 57.3 µM), for inactives: at the top dose activity, negative = inhibition, most hits filed as inhibitors; P46063; RECQ1 DNA unwinding, red fluorescence kinetic read;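 note: plate controls were vehicle for no effect and no enzyme for full effect; nearly all actives have a fitted effect of over 30% in size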
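RECQ1T1 50 nM; forked duplex (20 bp + 30-nt ss tails) 200 nM, ATP 2 mM final; pH 8.0, 2 mM MgCl2, 2.5 ug/ml poly(dI-dC); 15 min compound preincubation; discontinuous kinetic read over 2 h at RT.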
TexasRed fluor – alters Texas Red total fluorescence, flagging assay interference; 280,000 compounds, 0.29% hits; AID 1479; Potency, µM (series often up to 106 µM), without a hit: at the top dose fluorescence change, negative = quenching; TRb/SRC2 Texas Red total fluorescence interference; active = well fitted curve in either direction with a large enough effect; inconclusive = small, poorly fitted or top-dose-only effect
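Human TRβ ligand-binding domain (0.6 uM) and Texas Red SRC2 peptide (20 nM) in Tris buffer with 1 uM T3 and 5% DMSO were incubated with pinned compound for 5 hr at ambient temperature. Total fluorescence was computed as S + 2P (555/632 nm).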
BLM inh – Bloom syndrome helicase (human) inhibition; P54132; recombinant BLM DNA unwinding, fluorescence dequenching; Potency, µM (series often up to 56.1 µM), without a hit: at the top dose activity change, negative = inhibition, most hits filed as inhibitors; 350,000 compounds, 0.2% hits;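 note: plate controls were vehicle for no effect and no enzyme for full effect; nearly all actives have a fitted effect of over 35% in size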
WRN helicase inh – blocks human WRN helicase; Q14191; WRN helicase unwinding, fluorescent forked duplex, kinetic; Potency, µM (doses to about 114 µM), for inactives: at the top dose activity change, negative = inhibition, most hits filed as inhibitors; 360,000 compounds, 0.46% hits; AID 651768; note: nearly all actives have a fitted effect of over 55% in size
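Kinetic fluorescence helicase assay: unwinding of a quenched forked DNA duplex (100 nM final) with 2 mM ATP final raises red fluorescence (525/598 nm). Compounds sat 15 min at room temperature with 20 nM WRN beforehand.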
Starred values were filed as active, the others as inactive; i = inactive; ? = inconclusive; . = no result shown; ! = repeats disagree; [ ] = remark or other dose. Unless noted, calls come from the whole dose curve; as a rule, active = well fitted curve in the direction sought with a large enough effect; inconclusive = small, poorly fitted or top-dose-only effect, or another doubt; inactive = no such curve, though single readings can be large; an effect the other way counts as inactive or inconclusive. Unless noted, % is set by controls: 0 for no effect and ±100 for the full control effect; potency is the fitted concentration of half-maximal effect.

SMILES	TRb-SRC2 inh	APEX1 inh	RECQ1 helicase	TexasRed fluor	BLM inh	WRN helicase inh
C[C@@H](O)CCC[C@H](O)/C=C/[C@@H]1[C@@H](C/C=C\CCCC(=O)O)[C@@H](O)C[C@H]1O	-3%	-3%	3%	-1%	0%	.
C[Si]1(C)O[Si](C)(C)O[Si](C)(C)O[Si](C)(C)O1	6%[201 µM]	.	.	5%[201 µM]	.	.
CC(C)(C)NC(=O)COC(=O)c1cc(F)c(F)cc1Cl	4%	2%	-11%	-6%	-3%	-2%
CCOc1ccccc1NC(=O)c1c(NCc2sccc2C)sc2c1CCC(C)C2 (stereo unspecified)	?	.	.	0.14µM*[quencher]	-8%	.
Oc1ccc(N=Cc2ccc(O)c(O)c2)cc1	1%	7%	i	-7%	28µM*	32µM*
COc1cc(/C=N/NC(=O)COc2c(C)cc([N+](=O)[O-])cc2C)ccc1OC(=O)c1ccccc1	2%	8%	28µM*	1%	-5%	0%
CCCCn1c(N)c(N(CC(C)C)C(=O)CCCc2cccs2)c(=O)[nH]c1=O	.	36%	.	.	1%	-21%
CCOc1ccc(N2CSC3=C(C#N)C(c4ccco4)CC(=O)N3C2)cc1 (stereo unspecified)	1%	32µM*	?	-10%	?	5%
N#C/C(=C/c1ccc(N2CCCCC2)o1)C(=O)Nc1ccc(Cl)cc1	-28%	10%	-1%	22%	-6%	-7%
CCOC(=O)c1ccc(NC(=O)c2cccc3c(=O)c4c([nH]c23)CCCC4)cc1	1%	.	.	-2%	3%	.
O=C1c2cccc3cccc(c23)C(=O)C1(O)O	.	.	.	.	.	20µM*
COc1ccc(CNc2nc(-c3ccc(C(=O)N(C)C)cc3)nc3ccccc23)c(OC)c1	6%	1%	-5%	-10%	6%	.
N#Cc1c(-c2ccc(F)cc2)no[n+]1[O-]	.	2%	.	.	.	.
Cc1ccc(CN(Cc2ccco2)C(=O)COc2ccc(Cl)cc2Cl)cc1	?	.	.	0.032µM*[quencher]	-10%	.
c1nc(NC2CCCCCC2)c2[nH]cnc2n1	-11%	141µM*	-2%	-3%	4%	-5%
O=C(c1ccccc1)c1ccccc1N1C(=O)C=CC1=O	-2%	-1%	-16%	-1%	-4%	13µM*
CC(C)c1ccc(S(=O)(=O)Nc2cc3c(cc2NCc2ccccc2)n(C)c(=O)n3C)cc1	4%	.	.	0%	-13%	.
Cc1ccc(NC(=O)N2CCc3cc(S(=O)(=O)N4CCC(C)CC4)ccc32)cc1F	-17%	.	.	28µM*[quencher]	-4%	.
O=C1NC2CCCCC2C(=O)N1OS(=O)(=O)c1ccccc1 (stereo unspecified)	.	.	.	.	.	50µM*
COC(=O)c1ccc2c(c1)C(C)(C)C(/C=C/c1ccc(O)cc1)=[N+]2C	?	?	13µM*	?	-1%	50µM*
CC1(C)[C@@H]([C@@H](Br)C(Br)(Br)Br)[C@H]1C(=O)O[C@H](C#N)c1cccc(Oc2ccccc2)c1	3%[201 µM]	.	.	2%[201 µM]	.	.
OCCN(CCO)c1nc(N2CCCCC2)c2nc(N(CCO)CCO)nc(N3CCCCC3)c2n1	?	?	-7%	40µM*![fluorescent]	-3%	1%
Cn1c(=O)n(C)c2cc(N3CCOCC3)c(NS(=O)(=O)c3ccc(Br)cc3)cc21	-7%	.	.	-1%	5%	.
CC(Cl)(Cl)C(=O)OCCOc1cc(Cl)c(Cl)cc1Cl	-3%[201 µM]	.	.	0%[201 µM]	.	.
CCc1cc(=O)oc2cc(C)c(CN3CCCC(C)C3)c(O)c12 (stereo unspecified)	7%	14µM*	7.1µM*	-14%	?	35µM*
SMILES	TRb-SRC2 inh	APEX1 inh	RECQ1 helicase	TexasRed fluor	BLM inh	WRN helicase inh
CO[C@H]1C[C@H](O[C@H]2[C@H](C)[C@@H](O[C@@H]3O[C@H](C)C[C@H](N(C)C)[C@H]3O)[C@@H](C)C[C@]3(CO3)C(=O)[C@H](C)[C@@H](O)[C@@H](C)[C@@H](C)OC(=O)[C@@H]2C)O[C@@H](C)[C@@H]1O	.	-1%[21 µM]	.	.	.	.
COc1cccc(NC(=O)CC2SC(=Nc3ccccc3)NC2=O)c1 (stereo unspecified)	0%	-3%	-7%	-1%	-3%	-15%
COC(=O)c1c(NC(=O)Cc2coc3cc(C)ccc23)sc2c1CCC2	20%[53 µM]	.	.	3.5µM*[quencher]	-1%	.
Cc1c(NC(=O)C(C)OC(=O)COc2ccccc2)c(=O)n(-c2ccccc2)n1C (stereo unspecified)	1%	17%	-13%	-1%	2%	-7%
CCCc1nnc(NC(=O)CSc2nnc(-c3ccco3)n2C)s1	.	3%[12.4 µM]	.	.	0%	2%
COc1ccc(N(C(=O)c2cccc(C)c2)S(=O)(=O)c2ccc3c(c2)n(C)c(=O)n3C)cc1	4%	.	.	1%	-9%	.
CCCc1ccc(-c2ccc(C(=O)Oc3ccc(Br)cc3)cc2)nc1	-27%[53 µM]	.	.	0.035µM*[quencher]	0%	.
Cc1ccc(Cl)cc1N1CCN(S(=O)(=O)c2ccc3c(c2)CC(C)N3C(=O)C2CCC2)CC1 (stereo unspecified)	-13%	.	.	16µM*[quencher]	-6%	.
Cc1cccc(Nc2ncnc3onc(-c4ccc(F)cc4)c23)c1C	.	1%	.	.	0%	6%
COc1cc(/C=C2/SC(=S)N(Cc3ccccc3)C2=O)ccc1OCC(=O)O	.	17%	.	.	-14%	-13%[57.1 µM]
COc1cccc(NC(=O)CSc2nnc(-c3ccco3)c(-c3ccco3)n2)c1	.	7%	.	.	-25%	45µM*
O=C1c2cccc3cccc(c23)N1Cc1cccc(F)c1	.	22%	.	.	-6%	-3%
COC(=O)[C@]12CCCCC=C1N(CCc1ccc(OC)c(OC)c1)C(=O)[C@H](CC(=O)NCC13CC4CC(CC(C4)C1)C3)C2	.	.	.	.	.	0%
Cc1nn(CCCC(=O)Nc2ccccc2C(F)(F)F)c(=O)c2nn(-c3ccccc3)c(C)c12	-1%	.	.	1%	0%	.
O=S(=O)(O)c1ccc2c(N=Nc3ccc(S(=O)(=O)O)c4ccccc34)c(O)c(S(=O)(=O)O)cc2c1	?	.	.	-18%	-2%	.
COc1ccccc1NOC(=O)CCOc1ccccc1	.	.	.	.	.	3%
S=C([S-])NCCNC(=S)[S-].[Zn+2]	?	16µM*	32µM*	?	.	.
CCCCN(C(=O)c1cccc(-n2cccc2)c1)c1c(N)n(Cc2ccccc2)c(=O)[nH]c1=O	.	2.7µM*	.	.	.	.
COc1cc(O)c(C(C)=O)c(CC(=O)O)c1	0%	8.9µM*	?	-2%	3%	45µM*
O=C[C@H](O)[C@@H](O)[C@@H](O)[C@H](O)CO	.	1%	.	.	.	.
COc1cc(CNC(=O)c2cc(-c3cc(Cl)ccc3OC)n[nH]2)cc(OC)c1	.	.	.	.	.	5%[57.1 µM]
CCc1ccc2occ(CC(=O)Nc3c(C(=O)Nc4ccc(C)cc4)oc4ccccc34)c2c1	-24%[53 µM]	.	.	1122µM*[quencher]	-3%	.
CCN(CC)c1ccc2c(-c3ccc(S(=O)(=O)O)cc3S(=O)(=O)[O-])c3ccc(=[N+](CC)CC)cc-3oc2c1	.	27µM*	.	.	25µM*	.
